According to PubChem BioAssay (NCI):
This is part of a sample that, as a whole, favours compounds with a hit. Of some 83,000 tested, about 20% had one in any assay.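 The endpoint reported here, percent growth, reads 100 for growth as untreated, 0 for no net growth and -100 for all cells dead.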 Values without a mark were called inactive. Calls of active or inactive are those of the source.

System: NCI-H226 lung
Assay: NCI-60 one-dose screen, 48 h (100 = growth as untreated, 0 = no growth, -100 = all killed)
Details: 10 µM unless noted
Experimental: Growth inhibition of the NCI-H226 human Non-Small Cell Lung tumor cell line is measured as a screen for anti-cancer activity. Cells are grown in 96 well plates and exposed to the test compound for 48 hours. Compounds are tested at a single concentration, which is 10^-5 M for most compounds. The reported endpoint is percent growth (GI% or GIPRCNT), where numbers from 0 - 100% represent growth inhibition, and numbers from -100% - 0 represent cell death. For example, a value of 40 represents 60% growth inhibition. A value of 0 means no net growth occurred over the course of the experiment. A value of -40 indicates 40% of cells at the beginning of the experiment died by the end of the experiment. A value of -100 means all cells are dead at the end of the experiment.
NCI-60 Human Tumor Cell Lines Screen was performed using the standard one-dose NCI protocol, which is described in more detail at https://dtp.cancer.gov/discovery_development/nci-60/default.htm.
Compounds with GIPRCNT values below 10 were considered active. Activity score was based on GIPRCNT using the following formula: […]
Score is 0 for GIPRCNT values of 100 or above, 50 for GIPRCNT values of 0, and 100 for GIPRCNT values of -100.

Question: O=C(c1cccc(O)c1O)c1cn(Cc2ccc(F)cc2)c2cccc(O)c12 was tested. Which growth did it give?
Answer: Its growth is 61.5%.

Question: Which growth does the source give for COc1ccc(/C=C\c2cc(OC)c(OC)c(OC)c2)c(NS(=O)(=O)c2ccc(F)cc2)c1O here?
Answer: Its growth is 35.1%.

Question: Nc1nnnc2nc[nH]c12 was tested. Which growth did it give?
Answer: Its growth is -54.1% (active).

Question: C/C(Cc1ccc(Cl)cc1)=C(\c1ccc(OCCN2CCOCC2)cc1)c1ccc(OC(=O)Cc2ccccc2)cc1 was tested. Which growth did it give?
Answer: The growth was 101%.

Question: Which growth does the source give for O=C1N[C@@H]2[C@@H](O)[C@@H](O)[C@H](O)C[C@H]2c2cc3c(c(O)c21)OCO3 here?
Answer: The growth was -38.3% (active).

Question: CC(=O)Oc1ccccc1C(=O)NCCC[Se]C#N was tested. Which growth did it give?
Answer: The growth was -22.8% (active).

Question: COc1ccc2c(c1)c(-c1nc(-c3c[nH]c4ncccc34)cs1)cn2CCN1CCOCC1 was tested. Which growth did it give?
Answer: The growth was 49.7%.

Question: Which growth does the source give for O=NN1CCCc2cccc(O)c21 here?
Answer: Its growth is 76.5%.

Question: CCC[CH2][Sn]([CH2]CCC)([CH2]CCC)[O]c1ccc(Cl)cc1Cl was tested. Which growth did it give?
Answer: The growth was -86.5% (active).

Question: Which growth does the source give for COC(=O)[C@@H](C)C[C@H](Cc1ccccc1)NC(=O)c1csc([C@@H](C[C@H](C(C)C)N(C)C(=O)[C@@H](NC(=O)CN(C)C)C2CC2)OC(C)=O)n1 here?
Answer: The growth was 19.1%.

Question: How did the growth turn out when Oc1c(O)c(Cl)c(Cl)c(Cl)c1Cl was run?
Answer: The growth was 36.8%.

Question: For CC12CCC3C(CCC4=CC(=O)CCC43CF)C1CCC2=O (stereo not given), which growth is on record?
Answer: The growth was 111%.

Question: Which growth does the source give for COc1cc2c(cc1OCCCn1c(-c3ccccn3)nc3ccccc31)N=C[C@@H]1CCCN1C2=O here?
Answer: Its growth is -62% (active).

Question: COc1ccc(C/C(C)=C(\c2ccc(OCCN3CCOCC3)cc2)c2ccc(OC(=O)Cc3ccccc3)cc2)cc1 was tested. Which growth did it give?
Answer: The growth was -26.6% (active).

Question: Which growth does the source give for C[CH2][Sn]([Cl])([Cl])[CH2]C.Oc1ccccc1C=NCCN=Cc1ccccc1O here?
Answer: Its growth is 99.1%.

Question: CNC(=O)Oc1ccc(C(C)(C)C)cc1OC(=O)NC was tested. Which growth did it give?
Answer: Its growth is 93.6%.

Question: How did the growth turn out when CCOC(=O)N[C@H]1CCc2c(Br)c(OC)c(OC)c(OC)c2-c2ccc(SC)c(=O)cc21 was run?
Answer: The growth was 10.3%.

Question: Which growth does the source give for C[C@]12CC[C@@H]3c4ccc(Oc5nc(N6CC6)nc(N6CC6)n5)cc4CC[C@H]3[C@@H]1CCC2=O here?
Answer: The growth was 48.7%.

Question: For CO[C@H]1CC[C@@]2(C)C(=CC[C@@H]3[C@@H]2CC[C@]2(C)C(=O)C(=O)C[C@@H]32)C1, which growth is on record?
Answer: Its growth is 96.1%.

Question: For [Cl][Hg][n]1c(-c2ccco2)nc2ccccc21, which growth is on record?
Answer: The growth was 97.5%.

Question: With Cc1cc(NC(=O)NCc2ccc(N3C(N)=NC(N)=NC3(C)C)cc2)ccc1S(=O)(=O)F as the compound, how does the growth read?
Answer: The growth was 101%.

Question: With CCOC(=O)CCN(C)C1=Nc2ccc(Cl)cc2C(c2ccccc2)=[N+]([O-])C1 as the compound, how does the growth read?
Answer: Its growth is 104%.

Question: For O=C(CCCC1CCCCC1)OCC(Cl)(Cl)Cl, which growth is on record?
Answer: The growth was 99%.

Question: With COc1cc([C@@H]2c3cc4c(cc3[C@H](OC(C)=O)[C@H]3COC(=O)[C@H]23)OCO4)cc(OC)c1OC as the compound, how does the growth read?
Answer: Its growth is 76.4%.

Question: For c1ccc(Nc2nc(-c3ccccc3)c[se]2)cc1, which growth is on record?
Answer: The growth was 81.4%.

Question: With CC(=O)[O][Hg][O]C(C)=O as the compound, how does the growth read?
Answer: Its growth is 118%.

Question: How did the growth turn out when O=c1[nH]c2ccc([N+](=O)[O-])cc2c(=O)o1 was run?
Answer: The growth was 108%.

Question: O=C(Nc1ccc([As]=[As]c2ccc(NC(=O)c3ccccc3)cc2)cc1)c1ccccc1 (stereo not given) was tested. Which growth did it give?
Answer: Its growth is -85.5% (active).

Question: For Cc1ccc(S(=O)(=O)C(Cl)(Cl)Cl)cc1, which growth is on record?
Answer: Its growth is 80.4%.

Question: With Cc1cc(N(CCCl)CCCl)ccc1/C=N\NC(=O)c1ccncc1 as the compound, how does the growth read?
Answer: Its growth is -7.98% (active).

Question: With O=[N+]([O-])c1cc(I)cc([N+](=O)[O-])c1 as the compound, how does the growth read?
Answer: Its growth is 115%.

Question: With COc1ccc(C(O)(C(=O)O)c2ccc(OC)cc2)cc1 as the compound, how does the growth read?
Answer: Its growth is 116%.

Question: With ClCCN(CCCl)Cc1ccc(Nc2ccnc3cc(Cl)ccc23)cc1 as the compound, how does the growth read?
Answer: Its growth is 70.2%.

Question: How did the growth turn out when C=CC[n+]1ccc(-c2cc[n+](CC=C)cc2)cc1 was run?
Answer: Its growth is 99%.

Question: How did the growth turn out when C=C(C)[C@@]12OC3(/C=C/C=C/CCCCC)O[C@@H]1[C@@H]1[C@@H]4O[C@]4(CO)[C@@H](O)[C@]4(O)C(=O)C(C)=C[C@H]4[C@@]1(O3)[C@H](C)[C@H]2OC(=O)c1ccccc1 was run?
Answer: The growth was 79.2%.

Question: CCNc1nc(Cl)nc(NCC)n1 was tested. Which growth did it give?
Answer: The growth was 90.4%.

Question: For CN1CCC(O)(c2ccc(F)cc2)C(C(=O)c2ccc(F)cc2)C1 (stereo not given), which growth is on record?
Answer: Its growth is 108%.

Question: How did the growth turn out when Cn1cc(-c2csc(-c3cn(CCN4CCOCC4)c4ccccc34)n2)c2cccnc21 was run?
Answer: Its growth is 41.4%.

Question: Cn1cc(-c2csc(-c3cn(CCN4CCOCC4)c4ccc(F)cc34)n2)c2cccnc21 was tested. Which growth did it give?
Answer: Its growth is 16.6%.

Question: Which growth does the source give for CCC1(C(C)C)C(=O)NC(=S)NC1=O here?
Answer: The growth was 90.5%.
